Test [1] is described as follows: qHTS assay to identify small molecule agonists of the RXR signaling pathway - cell viability counter screen (AID 1159529).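 Note: HEK 293T cells carrying an RXR-alpha UAS beta-lactamase reporter; series mostly up to about 77 µM; nearly all actives have a fitted effect of over 50% in size.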 The gist of the method: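 HEK 293T RXRa-bla cells, 2% CS-FBS; 5 h settle; cpd 16 h 37 C, 5% CO2; CellTiter-Glo 30 min RT, luminescence. Tetraoctyl ammonium bromide as positive control.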
Background: Quantitative high-throughput screening tests each substance at several concentrations.

The nature of test [2]: qHTS assay to identify small molecule antagonists of the retinoid acid receptor (RAR) signaling pathway - cell viability counter screen (AID 1159551). Note: nearly all actives have a fitted effect of over 35% in size. Summed up:
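Viability of C3RL4 cells is quantified from ATP by luminescence after 6 h treatment at 37 C with compounds and 1 uM retinol.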

Test [3] can be described thus: qHTS assay to identify small molecule antagonists of the retinoic acid receptor (RAR) signaling pathway (AID 1159552; note: nearly all actives have a fitted effect of over 50% in size). The gist of the method:
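Cells of the C3RL4 line were seeded, incubated overnight, then dosed with compounds in DMSO followed immediately by retinol (1 uM final). Six hours later luciferase detection reagent went in; signal was measured after 30 min at RT.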

Test [4] in a line: qHTS assay to identify small molecule agonists of the retinoic acid receptor (RAR) signaling pathway (AID 1159553). The gist of the method:
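Compounds dissolved in DMSO were pinned onto C3RL4 cells seeded the previous day, and plates were held 6 hr at 37 C. RARE-driven luciferase output was then read by luminescence.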

Test [5] can be described thus: qHTS assay to identify small molecule antagonists of the estrogen related receptor (ERR) signaling pathway from Tox21 library - cell viability counter screen (AID 1224834). Note: nearly all actives have a fitted effect of over 30% in size. The gist of the method:
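In this quantitative HTS format, ERR cells receive compounds in DMSO and are incubated for 17.5 h at 37 C. Live-cell protease activity is then detected with CellTiter-Fluor.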

The target of test [6] is Luciferin 4-monooxygenase (Photinus pyralis) (UniProt P08659). As to the kind of experiment: qHTS assay to identify small molecule inhibitors of firefly luciferase (AID 1224835). Note: nearly all actives have a fitted effect of over 25% in size. Note: potency is the fitted concentration of half-maximal effect. Summed up:
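Inhibition of purified Photinus luciferase is measured by luminescence. Substrate levels (D-luciferin, ATP) sit at their KM values. Each compound is tested in a concentration series.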

Test [7] is described as follows: qHTS assay to identify small molecule antagonists of the constitutive androstane receptor (CAR) signaling pathway - cell viability counter screen (AID 1224837). Note: series mostly up to about 92 µM; nearly all actives have a fitted effect of over 45% in size. The gist of the method:
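In quantitative HTS format, compounds at 15 concentrations were applied to HepG2 cells double-transfected with hCAR and CYP2B6-2.2kb under 50 nM CITCO stimulation; live-cell protease activity was read after 23 hr via CellTiter-Fluor.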

For test [8], the target named is Nuclear receptor subfamily 1 group I member 3 (Homo sapiens) (UniProt Q14994). As to the kind of experiment: qHTS assay to identify small molecule agonists of the constitutive androstane receptor (CAR) signaling pathway (AID 1224839).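 Note: HepG2 cells stably carrying human CAR and a CYP2B6 luciferase reporter; series mostly up to about 92 µM; nearly all actives have a fitted effect of over 15% in size.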 Summed up:
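HepG2-CYP2B6-hCAR cells, 2500/well, 4 h pre-incubation; compounds 15 conc.; PK11195 0.75 uM final; 24 h, 37 C/5% CO2; ONE-Glo luciferase read.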

The nature of test [9]: qHTS assay to identify small molecule antagonists of the estrogen related receptor signaling pathway with the pleiotropic PPARgamma coactivator (PGC) from Tox21 10K library - cell viability counter screen (AID 1224840; active = well fitted cell-killing curve with a large enough effect in the repeat runs, not every such curve was filed as active; note: nearly all actives have a fitted effect of over 40% in size). Summed up: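 Viability counter screen, PGC/ERR cells: 17.5 h compound exposure at 37 C, CellTiter-Fluor fluorescence endpoint.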
A short description of test [10]: qHTS assay to identify small molecule antagonists of the estrogen related receptor signaling pathway with the pleiotropic PPARgamma coactivator (PGC) from Tox21 10K library (AID 1224841; call rule not given here; note: actives are mostly falling curves and most rising ones were filed inactive; nearly all actives have a fitted effect of over 50% in size; note: potency is the fitted concentration of half-maximal effect). Summed up:
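In the PGC/ERR line, DMSO solutions of test chemicals are pin-delivered to 2,000 cells/well six hours after dispensing. Following eighteen hours' incubation, One-Glo reagent is added and luminescence recorded.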

Test [11] in a line: qHTS assay to identify small molecule agonists of the estrogen related receptor signaling pathway with the pleiotropic PPARgamma coactivator (PGC) from Tox21 10K library (AID 1224842). Note: nearly all actives have a fitted effect of over 15% in size. The gist of the method:
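Luminescence from One-Glo (30 min, room temperature) measured after PGC/ERR cells had 18 h at 37 C with pinned compound (23 nL in DMSO). Cells had been seeded at 2,000 per well and pre-incubated 6 h.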

Test [12] can be described thus: qHTS assay to identify small molecule agonists of the constitutive androstane receptor (CAR) signaling pathway - cell viability counter screen (AID 1224836). Note: series mostly up to about 92 µM; nearly all actives have a fitted effect of over 45% in size. The gist of the method: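 HepG2-CYP2B6-hCAR, 2500 cells/well, 4 h pre-incubation; cpd 15 conc + PK11195 0.75 uM final; 23 h, 37 C/5% CO2; CellTiter-Fluor, fluorescence.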
In test [13] the target is Nuclear receptor subfamily 1 group I member 3 (Homo sapiens) (UniProt Q14994). The test can be described thus: qHTS assay to identify small molecule antagonists of the constitutive androstane receptor (CAR) signaling pathway (AID 1224838). Note: nearly all actives have a fitted effect of over 40% in size. The gist of the method:
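CITCO-stimulated (50 nM final) HepG2 cells stably transfected with hCAR and CYP2B6-2.2kb luciferase were exposed to compounds at 15 concentrations for 24 h at 37 C/5% CO2. A luciferase reagent was added and luminescence recorded after 30 min.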

Results filed as inconclusive are left out. Active and inactive are the calls of the source. Unless noted, calls come from the whole dose curve; as a rule, active = well fitted curve in the direction sought with a large enough effect in the repeat runs; inconclusive = weak or mixed curves; inactive = no such curve, though single readings can be large; an effect the other way counts as inactive or inconclusive.

Luciferin 4-monooxygenase (Photinus pyralis), sequence (P08659 whole entry, looked up): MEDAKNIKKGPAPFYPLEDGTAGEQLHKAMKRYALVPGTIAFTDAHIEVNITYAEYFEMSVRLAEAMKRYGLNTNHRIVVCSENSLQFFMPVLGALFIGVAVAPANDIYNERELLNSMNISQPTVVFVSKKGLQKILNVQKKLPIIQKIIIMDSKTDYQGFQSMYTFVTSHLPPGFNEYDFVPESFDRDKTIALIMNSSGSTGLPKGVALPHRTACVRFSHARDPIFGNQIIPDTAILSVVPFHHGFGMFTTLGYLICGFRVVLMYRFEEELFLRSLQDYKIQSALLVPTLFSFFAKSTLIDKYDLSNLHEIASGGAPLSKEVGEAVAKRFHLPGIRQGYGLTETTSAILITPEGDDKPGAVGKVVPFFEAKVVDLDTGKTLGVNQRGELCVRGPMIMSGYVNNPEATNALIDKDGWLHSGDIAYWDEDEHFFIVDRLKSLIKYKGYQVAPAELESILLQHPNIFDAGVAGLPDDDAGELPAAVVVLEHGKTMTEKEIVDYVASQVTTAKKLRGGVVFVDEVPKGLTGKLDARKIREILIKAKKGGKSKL
Nuclear receptor subfamily 1 group I member 3 (Homo sapiens), sequence (Q14994 whole entry, looked up): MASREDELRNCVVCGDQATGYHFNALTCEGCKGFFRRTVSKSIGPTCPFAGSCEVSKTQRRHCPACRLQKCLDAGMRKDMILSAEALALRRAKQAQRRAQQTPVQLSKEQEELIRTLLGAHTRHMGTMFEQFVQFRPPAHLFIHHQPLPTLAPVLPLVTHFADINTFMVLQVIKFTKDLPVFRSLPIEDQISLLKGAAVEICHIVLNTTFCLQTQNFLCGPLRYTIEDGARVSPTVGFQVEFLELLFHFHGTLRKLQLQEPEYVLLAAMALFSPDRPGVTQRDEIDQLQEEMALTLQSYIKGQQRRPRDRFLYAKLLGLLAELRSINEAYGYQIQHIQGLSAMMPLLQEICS

On to `CCC(C)OC(=O)N1CCCCC1CCO` (stereo not drawn), for which the Potency result in [1], in test [3], in test [4], in test [5], in test [6] and in test [8] was “inactive” throughout. Further, the Potency result in [10] and in test [11] was “inactive” each time. For the same compound, the call in test [2], in test [7] and in [9] was inactive.
Consider `COC(=O)[C@H]1[C@H]2C[C@@H]3c4[nH]c5cc(OC)ccc5c4CCN3C[C@H]2C[C@@H](OC(=O)COc2ccc(OC)cc2)[C@@H]1OC`, for which the Potency result in [1], in test [3], in [4], in test [5], in test [6] and in test [13] was “inactive” throughout. Also, the Potency entry in test [8], in [10] and in [11] was “inactive” in each case. The compound was called inactive in test [12] and in test [9].
`CN(C)C(=O)Nc1ccccc1`: the compound was classed as inactive in test [2], in test [12], in test [7] and in test [9]. Also, the Potency result in [3], in [4], in [5], in test [6], in test [13] and in [8] was “inactive” throughout. The Potency entry in [10] and in [11] was “inactive” throughout.
Regarding `Cc1onc(-c2ccccc2)c1-c1ccc(S(N)(=O)=O)cc1`, the compound was classed as inactive in test [2], in [7] and in test [9]. Besides, the Potency result in test [3], in test [4], in [5], in [6], in test [13] and in [8] was “inactive” in each case. Further, the Potency result in [11] is “inactive”. Besides, the Potency in test [10] was 23.7 µM (active).
Take `C#CC(C)(O)CC(C)C` (stereo not drawn): the Potency entry in [1], in test [3], in test [4], in test [6], in test [13] and in test [8] was “inactive” throughout. Also, the Potency result in test [10] and in test [11] was “inactive” throughout. Moreover, the result in test [2], in test [7] and in [9] was inactive.
Turning to `CNC(=O)c1c(I)c(NC(=O)CCCCC(=O)Nc2c(I)c(C(=O)O)c(I)c(C(=O)NC)c2I)c(I)c(C(=O)O)c1I`, the Potency result in test [1], in test [3], in test [4], in test [6], in test [13] and in test [8] was “inactive” in each case. For the same compound, the Potency result in test [10] and in test [11] was “inactive” in each case. The result in test [2], in test [12], in test [7] and in test [9] was inactive.
Regarding `CCCCCCC(=O)OCC`, the Potency result in [1], in [3], in test [4], in [5], in test [13] and in test [8] was “inactive” in each case. For the same compound, the Potency result in test [10] and in [11] was “inactive” each time. For the same compound, the compound was classed as inactive in test [2], in test [12], in test [7] and in test [9].
With `CCO[Si](C)(OCC)OCC`, the result in test [2], in test [12], in [7] and in test [9] was inactive. The Potency entry in test [3], in test [4], in test [5], in test [6], in [8] and in test [10] was “inactive” throughout. Besides, the Potency result in test [11] was “inactive”.
Consider `CC(C)(C)C(=O)/C=C/c1ccc(Cl)cc1`, for which the Potency entry in [1], in test [3], in test [4], in test [5], in [13] and in test [8] was “inactive” throughout. The Potency result in test [10] and in [11] was “inactive” each time. Further, the outcome in [2], in test [7] and in test [9] was inactive. In test [6], the Potency was 25.2 µM (active).

The values above are taken from PubChem BioAssay (Tox21).
